Several values for one entry are separate records, joined by “and”; a condition that tells them apart may be missing. Identical values can stand only once. The whole screen tested about 5,500 compounds, of which about 2,000 (36%) were called active. Inconclusive results (about 18%) are left out. No stated cut-off is given here; in the data, active means normalized growth mostly below about 0.91 (no sharp cut-off); inconclusive means no clear call, values can overlap the other calls; inactive means mostly above about 0.92. This is one part of the list.
Experiment: chemical genetic growth profiling, strain panel (AID 1159580);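 further: tested at 20 µM; growth read once vehicle control cultures reached saturation at 30 °C; 1 = growth at the plate median or of vehicle wells; lower values mean less growth of the strain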
Conditions: S. cerevisiae deletion strains, growth OD

Measured: normalized growth

CC(C)(C)NCC(O)c1cc(O)cc(O)c1 (stereo not drawn)
inactive: locus YAL013W, strain DEP1, hits give low values 1 | locus YAL021C, strain ccr4, hits give low values 0.975 | locus YAL026C, strain drs2, hits give low values 0.979 | locus YAL030W, strain snc1, hits give low values 0.98 | locus YAL040C, strain CLN3, hits give low values 0.976 | locus YBL061C, strain skt5, hits give low values 0.963 | locus YBR009C, strain hhf1, hits give low values 1.01 | locus YBR021W, strain FUR4, hits give low values 1 | locus YBR023C, strain chs3, hits give low values 0.972 | locus YBR171W, strain sec66, hits give low values 0.986 | locus YBR229C, strain ROT2, hits give low values 0.996 | locus YBR231C, strain swc5, hits give low values 0.997 | locus YBR279W, strain paf1, hits give low values 0.98 | locus YCL011C, strain gbp2, hits give low values 0.985 | locus YCL016C, strain dcc1, hits give low values 0.967 | locus YCL029C, strain bik1, hits give low values 0.987 | locus YCL061C, strain MRC1 (second series), hits give low values 0.988 | locus YCL069W, strain vba3, hits give low values 0.988 | locus YCR088W, strain abp1, hits give low values 0.984 | locus YDL005C, strain med2, hits give low values 0.959 | locus YDL035C, strain GPR1, hits give low values 0.994 | locus YDL040C, strain nat1, hits give low values 0.973 | locus YDL074C, strain BRE1, hits give low values 1.02 | locus YDL101C, strain DUN1, hits give low values 0.987 | locus YDL134C, strain PPH21, hits give low values 1 | locus YDL192W, strain arf1, hits give low values 0.971 | locus YDR001C, strain nth1, hits give low values 0.982 | locus YDR069C, strain doa4, hits give low values 0.993 | locus YDR101C, strain arx1, hits give low values 0.977 | locus YDR137W, strain rgp1, hits give low values 0.962 | locus YDR159W, strain sac3, hits give low values 0.983 | locus YDR162C, strain NBP2, hits give low values 0.995 | locus YDR195W, strain ref2 0.998 | locus YDR297W, strain sur2, hits give low values 0.99 | locus YDR318W, strain mcm21, hits give low values 0.979 | locus YDR334W, strain swr1, hits give low values 0.964 | locus YDR335W, strain msn5, hits give low values 0.984 | locus YDR363W, strain ESC2, hits give low values 0.957 | locus YDR388W, hits give low values 0.988 | locus YDR392W, strain spt3, hits give low values 0.883 | locus YDR502C, strain sam2, hits give low values 0.978 | locus YEL003W, strain gim4, hits give low values 0.992 | locus YEL037C, strain rad23, hits give low values 0.972 | locus YEL061C, strain CIN8 (second series), hits give low values 0.977 | locus YEL061C, strain CIN8, hits give low values 0.994 | locus YER002W, strain NOP16, hits give low values 1.01 | locus YER015W, strain faa2, hits give low values 0.987 | locus YER016W, strain bim1, hits give low values 0.946 | locus YER110C, hits give low values 0.97 | locus YER111C, strain swi4, hits give low values 0.967 | locus YER155C, strain BEM2 (second series), hits give low values 0.975 | locus YER155C, strain BEM2, hits give low values 0.991 | locus YER167W, strain BCK2, hits give low values 0.993 | locus YFR010W, strain ubp6, hits give low values 0.999 | locus YGL078C, strain dbp3, hits give low values 0.981 | locus YGL086W, strain mad1, hits give low values 0.987 | locus YGL167C, strain pmr1, hits give low values 0.986 | locus YGL173C, strain kem1, hits give low values 0.971 | locus YGL227W, strain vid30, hits give low values 0.98 | locus YGL240W, strain doc1, hits give low values 1.02 | locus YGL248W, strain PDE1, hits give low values 0.999 | locus YGL253W, strain hxk2, hits give low values 0.962 | locus YGR078C, strain PAC10, hits give low values 0.993 | locus YGR135W, strain pre9, hits give low values 0.982 | locus YGR229C, strain SMI1, hits give low values 0.972 | locus YGR252W, strain gcn5, hits give low values 1.15 | locus YHR013C, strain ard1, hits give low values 0.955 | locus YHR027C, strain rpn1, hits give low values 0.993 | locus YHR030C, strain SLT2, hits give low values 0.981 and 0.948 | locus YHR079C, strain IRE1 (second series), hits give low values 0.981 | locus YHR079C, strain IRE1, hits give low values 0.974 | locus YHR094C, strain hxt1, hits give low values 0.975 | locus YHR129C, strain ARP1, hits give low values 1 | locus YHR142W, strain chs7, hits give low values 0.973 | locus YHR200W, strain rpn10, hits give low values 0.987 | locus YIL066C, strain RNR3, hits give low values 0.994 | locus YIL073C, strain SPO22, hits give low values 0.938 | locus YIL125W, strain kgd1, hits give low values 0.958 | locus YIR030C, strain dcg1, hits give low values 0.992 | locus YJL092W, strain hpr5, hits give low values 0.99 | locus YJL095W, strain BCK1 (second series), hits give low values 1 | locus YJL095W, strain BCK1, hits give low values 1.01 and 0.964 | locus YJL115W, strain asf1, hits give low values 1 | locus YJL129C, strain trk1, hits give low values 0.934 | locus YJL134W, strain LCB3, hits give low values 0.987 | locus YJL154C, strain vps35, hits give low values 0.974 | locus YJL164C, strain tpk1, hits give low values 1 | locus YJL166W, strain qcr8, hits give low values 1.02 | locus YJL168C, strain set2, hits give low values 0.984 | locus YJL187C, strain SWE1 (second series), hits give low values 0.976 | locus YJR043C, strain POL32, hits give low values 1 | locus YJR066W, strain TOR1, hits give low values 0.916 | locus YJR075W, strain HOC1, hits give low values 0.98

— PubChem BioAssay AID1159580 (chemical genetic matrix, 2015)
